Source: PubChem BioAssay (NCI)
The panel holds about 83,000 compounds, 20% with a hit somewhere; the sample as a whole holds those more often.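 The test compound was applied at a single concentration to cells in 96-well plates for 48 hours, and percent growth was recorded.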 Active and inactive are the calls of the source. The calls were made as follows: active = growth percent below 10; inactive = the rest.

What follows are compounds tested on MCF7 breast (assay: NCI-60 one-dose screen, 48 h (100 = growth as untreated, 0 = no growth, -100 = all killed)). Conditions: 10 µM unless noted.

Row | Structure (SMILES) | growth
1 | COc1ccc(/C(=N\N=C(N)N)c2ccc(Cl)cc2)cc1OC | 54.5% (inactive)
2 | CCCCCC[n+]1ccc(SCC(=O)n2ccc3ccccc32)c2ccccc21 | 75.6% (inactive)
3 | NCCNC(=O)c1cccc(COc2ccccc2NC(=O)c2cc(Br)c(Br)[nH]2)c1 | 16.9% (inactive)
4 | CC1CCN(CC(=O)Nn2c(COc3ccccc3)nc3ccccc3c2=O)CC1 | 42.4% (inactive)
5 | CC(C)(C)Nc1nc2c(OCCc3ccccc3)cccn2c1-c1ccc([N+](=O)[O-])cc1 | 7.18% (active)
6 | CC(C)(C)OC(=O)NCc1ccc(CNc2c([N+](=O)[O-])cnc3ccccc23)cc1 | 40.6% (inactive)
7 | NC(=O)n1c(=O)n(-c2cccc(C(F)(F)F)c2)c(=O)c2cc(-c3ccc(F)cc3F)ccc21 | 0.6% (active)
8 | CN1CCN(Cc2ccc(NC(=O)c3cncc(C#Cc4cnc5ccc(OCCCS(C)(=O)=O)nn45)c3)cc2C(F)(F)F)CC1 | -12.8% (active)
9 | COc1ccc(NC2=C(Br)C(=O)C(C)=C(C)C2=O)cc1OC | 72.1% (inactive)
10 | O=C1[C@@H]2Cc3c([nH]c4ccccc34)[C@H](c3ccc(Cl)cc3)N2C(=O)CN1C1CCN(Cc2ccccc2)CC1 | 16.2% (inactive)
11 | CCOc1cccc(/C(N)=N/C(N)=N/c2nc3ccccc3s2)c1 | 72.6% (inactive)
12 | O=C1CSC(c2cn(-c3ccccc3)nc2-c2ccc(Cl)cc2)N1c1ccccc1 (stereo not drawn) | 83.5% (inactive)
13 | CC(Nc1c(C#N)cnc2ccc(-c3cncc(-c4n[nH]c(=O)o4)c3)cc12)c1ccccc1 (stereo not drawn) | 8.39% (active)
